# Experimental data from PubChem BioAssay (NCATS).
# Several values for one entry are separate records, joined by “and”; a condition that tells them apart may be missing. Equal entries are not always repeated. Inconclusive results are not listed. Where a call stands in place of a potency, no number is given. Where a structure was tested more than once in an assay, its records may differ in their call. Activity calls are given as the source filed them. Calls come from the whole dose curve; as a rule, active = well fitted curve in the direction sought with a large enough effect; inconclusive = small, poorly fitted or top-dose-only effect, or another doubt; inactive = no such curve, though single readings can be large; an effect the other way counts as inactive or inconclusive.
# Assays:
# TAB109 = assay: qHTS profiling for inhibitors of Plasmodium falciparum proliferation (AID 504749); note: nearly all actives have a fitted effect of over 60% in size; note: potency is the fitted concentration of half-maximal effect; details: P. falciparum in erythrocytes, SYBR Green DNA, 72 h; series mostly up to 28.7 µM
# How it was run: (§1)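 SYBR Green fluorescence of parasite DNA, read after lysis and overnight dark incubation, measured growth over 72 h in erythrocyte culture at 0.3% parasitemia and 2.5% hematocrit. Data normalised to DMSO and 0.29 uM artemisinin, with plate-drift correction.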
# TAB113 = assay: as above; details: P. falciparum in erythrocytes, SYBR Green DNA, 72 h; series mostly up to 28.7 µM
# How it was run: as §1
# W2 = assay: as above; details: P. falciparum in erythrocytes, SYBR Green DNA, 72 h; series mostly up to 28.7 µM
# How it was run: as §1
# HEK293 = assay: Cytotoxic Profiling of Annotated Libraries Using Quantitative High-Throughput Screening (AID 1296008); details: Five cell lines viability, CellTiter-Glo ATP luminescence, 48-72 h; max response: stronger effect = lower value; note: nearly all actives have a fitted effect of over 60% in size; note: potency is the fitted concentration of half-maximal effect
# How it was run: (§2)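 Cytotoxicity was measured as CellTiter-Glo ATP luminescence, read after 10 min at room temperature. Compound treatment of the cells lasted 48 or 72 hr at 37 degrees Celsius in a qHTS format.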
# HaCat [1] = assay: as above; details: Five cell lines viability, CellTiter-Glo ATP luminescence, 48-72 h; max response: stronger effect = lower value
# How it was run: as §2
# KB-3-1 = assay: as above; details: Five cell lines viability, CellTiter-Glo ATP luminescence, 48-72 h; max response: stronger effect = lower value
# How it was run: as §2
# NIH3T3 = assay: as above; details: Five cell lines viability, CellTiter-Glo ATP luminescence, 48-72 h; max response: stronger effect = lower value
# How it was run: as §2
# HACAT [2] = assay: qHTS assay to identify novel small-molecules to repurpose for Merkel cell carcinoma treatment (AID 1296009); details: MCC and control cell lines, CellTiter-Glo viability, 72 h; at 44.8 µM (top of the series) unless noted; note: nearly all actives have a fitted effect of over 60% in size; note: potency is the fitted concentration of half-maximal effect
# How it was run: (§3)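 Cell viability, measured as CellTiter-Glo luminescence, was normalized between DMSO and no-cell wells. The cells had been exposed to 8- or 11-point compound dilutions for 72 hr at 37 degree celsius.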
# HEK293T = assay: as above; details: MCC and control cell lines, CellTiter-Glo viability, 72 h; at 44.8 µM (top of the series)
# How it was run: as §3
# MCC-13 = assay: as above; details: MCC and control cell lines, CellTiter-Glo viability, 72 h; series mostly up to 46 µM
# How it was run: as §3
# MCC-26 = assay: as above; details: MCC and control cell lines, CellTiter-Glo viability, 72 h; series mostly up to 46 µM
# How it was run: as §3
# MKL-1 = assay: as above; details: MCC and control cell lines, CellTiter-Glo viability, 72 h; series mostly up to 46 µM
# How it was run: as §3
# MKL-2 = assay: as above; details: MCC and control cell lines, CellTiter-Glo viability, 72 h; series mostly up to 46 µM
# How it was run: as §3
# UISO = assay: as above; details: MCC and control cell lines, CellTiter-Glo viability, 72 h; series mostly up to 46 µM
# How it was run: as §3
# WaGa = assay: as above; details: MCC and control cell lines, CellTiter-Glo viability, 72 h; series mostly up to 46 µM
# How it was run: as §3
# C33A = assay: Primary qHTS to identify gynecologic anti-cancer compounds using libraries of approved drugs and bioactive compounds (AID 1345084); details: Gynecologic cancer cell panel viability, ATPlite luminescence, 48 h; series mostly up to 57.5 µM; note: nearly all actives have a fitted effect of over 55% in size
# How it was run: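 In this quantitative HTS, cell killing is estimated from loss of ATP-dependent luciferase light. Cells see five compound concentrations over a 48 h exposure.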
# TAB165 = assay: qHTS profiling for inhibitors of Plasmodium falciparum proliferation (AID 504749); note: nearly all actives have a fitted effect of over 60% in size; note: potency is the fitted concentration of half-maximal effect; details: P. falciparum in erythrocytes, SYBR Green DNA, 72 h; series mostly up to 28.7 µM
# How it was run: as §1
# CRL-7250 = normal cell line; assay: Cytotoxic Profiling of Annotated Libraries Using Quantitative High-Throughput Screening (AID 1296008); details: Five cell lines viability, CellTiter-Glo ATP luminescence, 48-72 h; max response: stronger effect = lower value; note: nearly all actives have a fitted effect of over 60% in size; note: potency is the fitted concentration of half-maximal effect
# How it was run: as §2
compound,measurement,setting,value
CN1CCN(CCCN2c3ccccc3Sc3ccc(C(F)(F)F)cc32)CC1,Potency,TAB109,11.2 µM (active)
same,Potency,TAB113,inactive
same,Potency,W2,4.78 µM (active)
same,Potency,HEK293,23.7 µM (active)
same,outcome,HEK293,inactive
same,max response,HaCat [1],-7.86% (inactive)
same,outcome,HaCat [1],inactive
same,max response,KB-3-1,-5.37% (inactive)
same,outcome,KB-3-1,inactive
same,max response,NIH3T3,-0.173% (inactive)
same,outcome,HACAT [2],inactive
same,outcome,HEK293T,inactive
same,Potency,MCC-13,inactive
same,Potency,MCC-26,inactive
same,Potency,MKL-1,inactive
same,Potency,MKL-2,10.6 µM (active) and inactive
same,Potency,UISO,inactive
same,Potency,WaGa,inactive
same,Potency,C33A,inactive
Cc1ccccc1C(OCCN(C)C)c1ccccc1 (centres undefined),Potency,TAB165,7.94 µM (active)
same,Potency,W2,4.26 µM (active)
same,outcome,CRL-7250,inactive
same,max response,HaCat [1],-11.7% (inactive)
same,outcome,HaCat [1],inactive
same,max response,KB-3-1,4.24% (inactive) and -3.9% (inactive)
same,outcome,KB-3-1,inactive
same,max response,NIH3T3,-2.58% (inactive) and 4.52% (inactive)
same,outcome,HACAT [2],inactive
same,Potency,MCC-13,inactive
same,Potency,MCC-26,inactive
same,Potency,MKL-1,inactive
same,Potency,MKL-2,inactive
same,Potency,UISO,inactive
same,Potency,WaGa,inactive
same,Potency,C33A,inactive
CCCCCCCc1ccc(CCc2cccc(O)c2C(=O)O)cc1,max response,CRL-7250,-0.808% (inactive)
same,outcome,HaCat [1],inactive
same,outcome,HACAT [2],inactive
same,Potency,MCC-13,inactive
same,Potency,MCC-26,inactive
same,Potency,MKL-1,inactive
same,Potency,MKL-2,inactive
same,Potency,UISO,inactive
same,Potency,WaGa,inactive
Cc1ccc(-n2nc(C(C)(C)C)cc2NC(=O)Nc2ccc(OCCN3CCOCC3)c3ccccc23)cc1,max response,CRL-7250,1.93% (inactive) and -9.63% (inactive)
same,max response,HaCat [1],-3.92% (inactive)
same,outcome,HaCat [1],inactive
same,outcome,KB-3-1,inactive
same,max response,NIH3T3,-5.48% (inactive)
same,outcome,HACAT [2],inactive
same,Potency,MCC-13,inactive
same,Potency,MCC-26,inactive
same,Potency,MKL-1,inactive and 23.7 µM (active)
same,Potency,MKL-2,18.8 µM (active)
same,Potency,WaGa,inactive
same,Potency,C33A,inactive
Nc1ncnc2nc(-c3ccc(N4CCOCC4)nc3)cc(-c3cccc(Br)c3)c12,max response,CRL-7250,0.286% (inactive)
same,max response,HaCat [1],3.01% (inactive)
same,outcome,KB-3-1,inactive
same,max response,NIH3T3,1.04% (inactive)
same,Potency,MCC-13,inactive
same,Potency,MCC-26,inactive
same,Potency,MKL-1,inactive
same,Potency,MKL-2,inactive
same,Potency,UISO,inactive
same,Potency,WaGa,inactive
CCc1cc(Nc2nccc(-c3c(-c4ccc(OC)c(C(=O)Nc5c(F)cccc5F)c4)nc4ccccn34)n2)c(OC)cc1N1CCC(N2CCN(S(C)(=O)=O)CC2)CC1,max response,CRL-7250,-19.7% (inactive)
same,outcome,HaCat [1],inactive
same,max response,KB-3-1,5.37% (inactive) and -9.54% (inactive)
same,max response,NIH3T3,-25.3% (inactive)
same,outcome,HACAT [2],inactive
same,Potency,MCC-13,inactive
same,Potency,MCC-26,inactive
same,Potency,MKL-1,inactive
same,Potency,WaGa,inactive
same,Potency,C33A,inactive
Cn1c(=O)c(F)c(Nc2ccc(I)cc2F)c2c(=O)n(C[C@@H](O)CO)cnc21,Potency,CRL-7250,0.935 µM (active)
same,Potency,HaCat [1],0.833 µM (active)
same,max response,KB-3-1,-4.57% (inactive)
same,Potency,MCC-26,inactive
same,Potency,MKL-1,inactive
same,Potency,UISO,inactive
same,Potency,WaGa,inactive
Oc1cccc(-c2nc(N3CCOCC3)c3oc4ncccc4c3n2)c1,Potency,CRL-7250,0.0762 µM (active)
same,Potency,HEK293,0.171 µM (active)
same,Potency,NIH3T3,0.762 µM (active)
COc1ccc(C2=N[C@H](c3ccc(Cl)cc3)[C@H](c3ccc(Cl)cc3)N2C(=O)N2CCNC(=O)C2)c(OC(C)C)c1,Potency,CRL-7250,3.32 µM (active)
same,Potency,HEK293,11.8 µM (active)
same,Potency,MCC-13,inactive
same,Potency,MCC-26,inactive
same,Potency,MKL-1,9.35 µM (active)
same,Potency,WaGa,2.96 µM (active)
Nc1cccc(S(=O)(=O)N2CCCN(S(=O)(=O)c3ccc4c(c3)OCCO4)CC2)c1,max response,CRL-7250,0.264% (inactive)
same,max response,HaCat [1],-12.2% (inactive)
same,max response,KB-3-1,-7.85% (inactive)
same,max response,NIH3T3,-8.98% (inactive)
same,Potency,MCC-13,inactive
same,Potency,MCC-26,inactive
same,Potency,MKL-1,inactive
same,Potency,MKL-2,inactive
same,Potency,UISO,inactive
same,Potency,WaGa,inactive
C[C@]12CCC(=O)C=C1CC[C@@H]1[C@@H]2[C@@H](O)C[C@@]2(C)[C@H]1CC[C@]2(O)C(=O)CO,max response,CRL-7250,3.48% (inactive)
same,max response,HEK293,-3.59% (inactive)
same,max response,NIH3T3,1.04% (inactive)
same,Potency,MCC-13,inactive
same,Potency,MCC-26,inactive
same,Potency,MKL-1,inactive
same,Potency,MKL-2,inactive
same,Potency,UISO,inactive
same,Potency,WaGa,inactive
same,Potency,C33A,inactive
Nc1nc2ccc(OC(F)(F)F)cc2s1,Potency,TAB109,inactive
same,Potency,TAB113,inactive
same,Potency,TAB165,inactive
same,Potency,W2,inactive
same,outcome,CRL-7250,inactive
same,max response,HaCat [1],-58.3% (inactive)
same,outcome,HaCat [1],inactive
same,max response,KB-3-1,-6.76% (inactive)
same,max response,NIH3T3,-3.98% (inactive)
same,outcome,HACAT [2],inactive
same,Potency,MCC-13,inactive
same,Potency,MCC-26,inactive
same,Potency,MKL-1,inactive
same,Potency,MKL-2,inactive
same,Potency,UISO,inactive
same,Potency,WaGa,inactive
same,Potency,C33A,inactive
